Data as given in PubChem BioAssay (EPA / NIEHS).
Records with an inconclusive call do not appear. Some structures have more than one record in an assay (separate samples or runs), and their calls can disagree. Active and inactive are the calls of the source. The calls were made as follows, unless noted: active = hit-call score of the fitted dose curve at least 0.9, where 1 is the maximum; inconclusive = response in the unintended direction; inactive = score below 0.9.

How the values were obtained:
[1] = target: rat Glutamate, MK-801 Agonist Site (GluNMDA_MK801), Grin1 (gene 24408) (UniProt P35439); assay: NVS_LGIC_rGluNMDA_MK801_Agonist: NovaScreen (NVS) Ligand-Gated Ion Channel Assay for rat Glutamate, MK-801 Agonist Site (GluNMDA_MK801) (AID 2283340)
How it was run: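 Rat forebrain membrane preparation; MK-801-site radioligand binding read by filtration and scintillation after 1.5 h. Single-point 25 uM duplicate screen, followed by singleton concentration series to 50 uM max; DMSO baseline.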

[2] = system: guinea pig Histamine Receptor (H2), gene 100729734; assay: NVS_GPCR_gH2: NovaScreen (NVS) G Protein-Coupled Receptor Assay for guinea pig Histamine Receptor (H2) (AID 2283342)
How it was run: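 Guinea pig striatal membrane preparation with specific radioligand; bound counts measured by filtration and scintillation 1 h post-dosing, DMSO as baseline. Chemicals passing a 25 uM duplicate screen were titrated to a 50 uM maximum.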

[3] = target: bovine Estrogen Receptor (ER), ESR1 (gene 407238) (UniProt P49884); assay: NVS_NR_bER: NovaScreen (NVS) Nuclear Receptor Binding Assay for bovine Estrogen Receptor (ER) (AID 2283345);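 also: actives lower the bound radioligand count which means they displace the ER ligand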
Chain of bovine Estrogen Receptor (ER), ESR1 (gene 407238) (P49884 whole entry, looked up): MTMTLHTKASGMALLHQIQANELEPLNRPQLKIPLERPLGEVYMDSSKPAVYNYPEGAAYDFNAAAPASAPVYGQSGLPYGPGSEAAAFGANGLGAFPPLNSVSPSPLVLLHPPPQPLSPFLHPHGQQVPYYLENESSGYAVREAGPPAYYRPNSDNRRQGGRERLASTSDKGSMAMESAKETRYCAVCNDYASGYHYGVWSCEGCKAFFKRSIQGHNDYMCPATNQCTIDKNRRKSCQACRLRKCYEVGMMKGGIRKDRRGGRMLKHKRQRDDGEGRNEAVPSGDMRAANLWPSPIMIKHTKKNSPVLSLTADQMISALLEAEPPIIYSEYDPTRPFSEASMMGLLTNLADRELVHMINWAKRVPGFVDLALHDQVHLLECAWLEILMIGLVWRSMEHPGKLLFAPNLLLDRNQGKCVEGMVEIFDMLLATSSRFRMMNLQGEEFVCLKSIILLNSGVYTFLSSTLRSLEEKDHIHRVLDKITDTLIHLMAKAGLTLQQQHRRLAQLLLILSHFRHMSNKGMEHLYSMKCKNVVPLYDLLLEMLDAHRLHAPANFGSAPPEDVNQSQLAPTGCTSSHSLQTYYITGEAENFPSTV
How it was run: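 Displacement of a radioligand from estrogen receptor in bovine uterine membrane preparations; scintillation signal taken at 18 hours, DMSO as baseline. Single-concentration duplicates (25 uM) preceded concentration-response follow-up of actives.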

[4] = target: human Constitutive Androstane Receptor (CAR), NR1I3 (gene 9970) (UniProt Q14994); assay: NVS_NR_hCAR_Antagonist: NovaScreen (NVS) Nuclear Receptor Binding Assay for human Constitutive Androstane Receptor Antagonism (CAR) (AID 2283344)
Chain of human Constitutive Androstane Receptor (CAR), NR1I3 (gene 9970) (Q14994 whole entry, looked up): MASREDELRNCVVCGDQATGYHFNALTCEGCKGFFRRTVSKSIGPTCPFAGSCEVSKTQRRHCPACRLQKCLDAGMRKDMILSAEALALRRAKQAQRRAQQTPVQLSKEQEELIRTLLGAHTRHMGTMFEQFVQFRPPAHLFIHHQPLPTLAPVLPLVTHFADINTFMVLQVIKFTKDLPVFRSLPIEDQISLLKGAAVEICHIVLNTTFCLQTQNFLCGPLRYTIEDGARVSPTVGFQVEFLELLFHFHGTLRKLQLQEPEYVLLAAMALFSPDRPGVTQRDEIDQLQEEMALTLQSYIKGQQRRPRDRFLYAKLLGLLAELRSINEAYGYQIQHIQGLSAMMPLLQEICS
How it was run: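 Single 25 uM duplicate primary screen, with concentration-series follow-up on actives. Cell-free binding format run in antagonist mode, TR-FRET signal taken 1 h post-dose; activity is signal loss relative to DMSO.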

[5] = target: human Peripheral-type Benzodiazepine Receptor (PBR), TSPO (gene 706) (UniProt P30536); assay: NVS_MP_hPBR: NovaScreen (NVS) Membrane Protein Assay for human Peripheral-type Benzodiazepine Receptor (PBR) (AID 2283331);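 also: hits reduce radioligand binding relative to DMSO baseline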
Chain of human Peripheral-type Benzodiazepine Receptor (PBR), TSPO (gene 706) (P30536 whole entry, looked up): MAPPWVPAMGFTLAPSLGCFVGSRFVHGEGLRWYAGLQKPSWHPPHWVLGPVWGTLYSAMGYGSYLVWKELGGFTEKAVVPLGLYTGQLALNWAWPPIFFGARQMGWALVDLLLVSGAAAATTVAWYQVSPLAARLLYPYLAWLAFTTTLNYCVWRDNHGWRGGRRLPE
How it was run: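 Cell-free radioligand displacement, human colonic membranes, 1 h exposure. Filter radiodetection read-out. Single-concentration duplicates (25 uM), then concentration-response for actives; DMSO negative control.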

[6] = target: rat Peripheral-type Benzodiazepine Receptor (PBR), Tspo (gene 24230) (UniProt P16257); assay: NVS_MP_rPBR: NovaScreen (NVS) Membrane Protein Assay for rat Peripheral-type Benzodiazepine Receptor (PBR) (AID 2283335)
Chain of rat Peripheral-type Benzodiazepine Receptor (PBR), Tspo (gene 24230) (P16257 whole entry, looked up): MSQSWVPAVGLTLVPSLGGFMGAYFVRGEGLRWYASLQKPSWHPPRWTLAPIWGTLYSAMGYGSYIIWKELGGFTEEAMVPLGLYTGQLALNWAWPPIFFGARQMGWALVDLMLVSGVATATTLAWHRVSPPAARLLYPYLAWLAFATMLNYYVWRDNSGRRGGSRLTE
How it was run: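 Single-concentration duplicate screening at 25 uM preceded concentration-series retesting of actives. Binding of a specific radioligand to rat kidney membrane PBR was read by filtration radiodetection after 1 h, with plate-wise positive and negative controls.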

[7] = target: bovine Gamma-Aminobutyric Acid Type A Receptor Agonist (GABAR Agonist), GABRA1 (gene 780973) (UniProt P08219); assay: NVS_LGIC_bGABAR_Agonist: NovaScreen (NVS) Ligand-Gated Ion Channel Assay for bovine Gamma-Aminobutyric Acid Type A Receptor Agonist (GABAR Agonist) (AID 2283338)
Chain of bovine Gamma-Aminobutyric Acid Type A Receptor Agonist (GABAR Agonist), GABRA1 (gene 780973) (P08219 whole entry, looked up): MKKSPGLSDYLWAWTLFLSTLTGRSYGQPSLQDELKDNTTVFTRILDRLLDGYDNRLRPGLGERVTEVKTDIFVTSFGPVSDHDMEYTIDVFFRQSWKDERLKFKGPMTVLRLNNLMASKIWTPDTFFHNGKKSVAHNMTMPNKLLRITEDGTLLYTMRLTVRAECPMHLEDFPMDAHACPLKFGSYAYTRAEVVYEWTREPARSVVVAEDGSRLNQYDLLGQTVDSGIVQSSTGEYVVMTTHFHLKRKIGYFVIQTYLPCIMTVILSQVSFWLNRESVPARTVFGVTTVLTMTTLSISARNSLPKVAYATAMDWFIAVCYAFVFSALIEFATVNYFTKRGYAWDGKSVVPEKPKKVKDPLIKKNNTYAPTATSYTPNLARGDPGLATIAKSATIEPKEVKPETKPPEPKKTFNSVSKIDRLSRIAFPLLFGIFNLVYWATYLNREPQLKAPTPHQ
How it was run: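 Radioligand binding to bovine cerebellar membranes in agonist format, read by filter-based scintillation counting after 1 h. Primary screen in duplicate at 25 uM, with actives followed in concentration series. Gain of signal versus DMSO.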

[8] = target: Voltage-gated inwardly rectifying potassium channel KCNH2 (Homo sapiens) (UniProt Q12809); assay: NVS_IC_hKhERGCh: NovaScreen (NVS) Ion Channel Assay for human Potassium Channel ERG (KhERGCh) (AID 2283333)
Chain of Voltage-gated inwardly rectifying potassium channel KCNH2 (Homo sapiens) (Q12809 whole entry, looked up): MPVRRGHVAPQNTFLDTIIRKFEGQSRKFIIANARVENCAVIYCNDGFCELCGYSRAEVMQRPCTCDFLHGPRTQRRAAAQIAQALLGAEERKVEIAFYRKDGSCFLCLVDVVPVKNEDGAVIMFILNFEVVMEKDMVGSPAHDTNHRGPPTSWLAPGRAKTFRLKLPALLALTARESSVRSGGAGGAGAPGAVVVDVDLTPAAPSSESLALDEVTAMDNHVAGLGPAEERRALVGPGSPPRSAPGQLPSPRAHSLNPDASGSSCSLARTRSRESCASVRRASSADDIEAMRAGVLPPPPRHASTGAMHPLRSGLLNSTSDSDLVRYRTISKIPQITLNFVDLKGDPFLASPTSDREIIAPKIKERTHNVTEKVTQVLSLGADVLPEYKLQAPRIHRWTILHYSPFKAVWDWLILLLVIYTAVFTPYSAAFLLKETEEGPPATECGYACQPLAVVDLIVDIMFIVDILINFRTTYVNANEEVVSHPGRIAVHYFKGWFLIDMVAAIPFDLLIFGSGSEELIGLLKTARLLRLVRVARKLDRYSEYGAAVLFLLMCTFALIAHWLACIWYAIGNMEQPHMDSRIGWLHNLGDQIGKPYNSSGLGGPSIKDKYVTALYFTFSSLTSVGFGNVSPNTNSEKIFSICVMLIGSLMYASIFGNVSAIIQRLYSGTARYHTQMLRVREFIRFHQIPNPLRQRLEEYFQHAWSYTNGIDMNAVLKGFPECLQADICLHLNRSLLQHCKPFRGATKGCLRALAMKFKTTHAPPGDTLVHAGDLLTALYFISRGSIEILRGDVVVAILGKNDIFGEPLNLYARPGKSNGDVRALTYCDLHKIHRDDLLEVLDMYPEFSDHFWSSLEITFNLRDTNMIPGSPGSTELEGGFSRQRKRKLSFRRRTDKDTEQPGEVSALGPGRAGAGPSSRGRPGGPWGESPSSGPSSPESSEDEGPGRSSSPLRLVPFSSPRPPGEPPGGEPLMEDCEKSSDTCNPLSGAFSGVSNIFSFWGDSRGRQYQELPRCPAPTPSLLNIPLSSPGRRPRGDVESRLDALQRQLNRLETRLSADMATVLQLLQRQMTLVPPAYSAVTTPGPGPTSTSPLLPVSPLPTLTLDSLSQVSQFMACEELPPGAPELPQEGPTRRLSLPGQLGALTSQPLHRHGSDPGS
How it was run: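 Membranes from CHO cells expressing human ERG; displacement of radioligand measured by filtration and scintillation after 0.75 h. Single-concentration duplicate screen at 25 uM, then concentration-response for actives; DMSO baseline.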

[9] = NVS_IC_rCaBTZCHL: NovaScreen (NVS) Ion Channel Assay for Calcium Channel, Type L, Benzothiazepine Site (CaBTZCHL) (AID 2283337)
How it was run: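 Rat cortical membrane preparation, cell-free. Radioligand displaced by test chemical; 1.5 h incubation; filtration, scintillation count. DMSO = negative control/baseline. Primary: duplicate, 25 uM; secondary: concentration series.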

[10] = target: rat Glycine Receptor, Strychnine-sensitive (GlyRStrySens), Glra1 (gene 25674) (UniProt P07727); assay: NVS_LGIC_rGlyRStrySens: NovaScreen (NVS) Ligand-Gated Ion Channel Assay for rat Glycine Receptor, Strychnine-sensitive (GlyRStrySens) (AID 2283341)
Chain of rat Glycine Receptor, Strychnine-sensitive (GlyRStrySens), Glra1 (gene 25674) (P07727 whole entry, looked up): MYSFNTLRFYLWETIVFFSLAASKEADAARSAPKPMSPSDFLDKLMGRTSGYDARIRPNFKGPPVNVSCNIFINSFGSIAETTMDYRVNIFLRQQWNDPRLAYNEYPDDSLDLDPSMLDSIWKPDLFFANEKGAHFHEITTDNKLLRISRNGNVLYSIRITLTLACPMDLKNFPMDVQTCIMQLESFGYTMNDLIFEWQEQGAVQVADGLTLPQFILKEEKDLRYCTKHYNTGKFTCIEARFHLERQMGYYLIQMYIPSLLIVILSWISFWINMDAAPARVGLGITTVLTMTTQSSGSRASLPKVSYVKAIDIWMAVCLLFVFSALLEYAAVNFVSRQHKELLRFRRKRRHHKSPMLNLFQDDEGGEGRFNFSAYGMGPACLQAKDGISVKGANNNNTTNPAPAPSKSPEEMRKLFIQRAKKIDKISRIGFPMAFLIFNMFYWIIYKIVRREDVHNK
How it was run: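 Radioligand displacement on rat spinal cord membranes, 1 hr, filter scintillation read-out. Single-concentration duplicate screen at 25 uM; chemicals meeting threshold (e.g., 30% inhibition) rerun in concentration-response up to 50 uM. Loss of binding fitted versus DMSO.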

[11] = target: Glutamate receptor ionotropic, kainate 1 (Rattus norvegicus) (UniProt P22756); assay: NVS_IC_rKAR: NovaScreen (NVS) Ion Channel Assay for rat Kainic Acid Receptors (KAR) (AID 2283334; active = hit-call score of the fitted dose curve at least 0.9, where 1 is the maximum; inactive = score below 0.9)
Chain of Glutamate receptor ionotropic, kainate 1 (Rattus norvegicus) (P22756 whole entry, looked up): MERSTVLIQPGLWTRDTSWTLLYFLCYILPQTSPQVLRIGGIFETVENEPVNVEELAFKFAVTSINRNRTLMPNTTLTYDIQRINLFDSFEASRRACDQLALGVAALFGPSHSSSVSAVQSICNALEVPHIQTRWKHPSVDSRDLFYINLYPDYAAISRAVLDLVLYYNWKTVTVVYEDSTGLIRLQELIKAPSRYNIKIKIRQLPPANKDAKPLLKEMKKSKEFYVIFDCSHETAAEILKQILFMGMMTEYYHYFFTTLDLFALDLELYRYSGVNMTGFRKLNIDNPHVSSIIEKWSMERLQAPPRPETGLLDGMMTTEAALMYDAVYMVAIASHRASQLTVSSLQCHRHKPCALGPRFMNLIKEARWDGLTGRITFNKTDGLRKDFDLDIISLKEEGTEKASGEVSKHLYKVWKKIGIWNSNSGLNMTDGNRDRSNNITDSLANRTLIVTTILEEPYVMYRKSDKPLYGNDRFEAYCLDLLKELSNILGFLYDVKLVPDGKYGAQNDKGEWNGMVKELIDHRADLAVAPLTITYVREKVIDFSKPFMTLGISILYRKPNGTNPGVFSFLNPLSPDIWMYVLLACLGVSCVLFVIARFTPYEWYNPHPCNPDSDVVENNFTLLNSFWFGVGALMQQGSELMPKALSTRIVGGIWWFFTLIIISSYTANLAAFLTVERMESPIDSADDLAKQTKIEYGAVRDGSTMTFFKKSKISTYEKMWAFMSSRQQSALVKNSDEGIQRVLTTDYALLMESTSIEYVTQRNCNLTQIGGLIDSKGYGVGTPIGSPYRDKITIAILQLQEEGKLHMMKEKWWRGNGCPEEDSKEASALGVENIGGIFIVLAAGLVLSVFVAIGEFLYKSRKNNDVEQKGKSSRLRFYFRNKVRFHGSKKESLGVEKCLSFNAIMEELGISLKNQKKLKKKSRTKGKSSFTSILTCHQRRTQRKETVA
How it was run: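 Rat forebrain membrane preparation incubated 1 h with radioligand and test chemical; bound signal read by filtration and scintillation. Single-concentration screen at 25 uM, then concentration series to 50 uM maximum.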

c1ccc(C[n+]2cccc3ccccc32)cc1
outcome [1]: inactive
AC50 [2]: 25 µM (active)
outcome [3]: inactive

O=C(Nc1ccc(Cl)cc1)Nc1ccc(Cl)c(Cl)c1
outcome [3]: inactive

CC(C)(C)c1csc(-c2cc3cc(OCc4ccccc4CC(=O)O)ccc3o2)n1
outcome [4]: inactive

CCCCOC(=O)CC(CC(=O)OCCCC)(OC(C)=O)C(=O)OCCCC
outcome [5]: inactive
outcome [6]: inactive

Cc1cccc2ccccc12
outcome [7]: inactive

NCc1cccc(C2CCN(C(=O)c3ccc(C#Cc4ccccc4F)o3)CC2)c1
AC50 [5]: 2.7 µM (active)
AC50 [8]: 6.03 µM (active)
outcome [6]: inactive
AC50 [9]: 2.9 µM (active)
AC50 [1]: 39.9 µM (active)
outcome [10]: inactive
AC50 [2]: 12 µM (active)

CCN(CC)C(=O)c1cc(S(=O)(=O)Cc2ccccc2)c(N2CCC(c3ccccc3)CC2)cc1N(CC)CCN(C)C
AC50 [5]: 3.31 µM (active)
AC50 [8]: 6.17 µM (active)
AC50 [9]: 0.214 µM (active)
outcome [7]: inactive
AC50 [2]: 2.84 µM (active)
outcome [4]: inactive

CN1C(=O)N(c2ccccc2Br)Cc2cnc(Nc3ccc4c(c3)OCC(CO)O4)nc21 (centres undefined)
AC50 [3]: 0.447 µM (active)

CC1=CC(=O)/C(=C(/C)O)C(=O)O1
outcome [4]: inactive

Cc1ccc(C(C)C)cc1
outcome [7]: inactive

CCCC(=O)OCCC(C)C
outcome [11]: inactive

C[C@]12CC[C@@H]3c4ccc(O)cc4CC[C@H]3[C@@H]1CCC2=O
outcome [3]: inactive

CC[C@H](NC(=O)c1cc(F)ccc1NS(=O)(=O)c1cccc2cccnc12)c1ccccc1
AC50 [5]: 0.246 µM (active)
AC50 [6]: 0.0869 µM (active)
outcome [3]: inactive

Clc1ccccc1C(c1ccccc1)(c1ccccc1)n1ccnc1
outcome [3]: inactive

CC(=O)N1CCN(c2ccc(OC[C@H]3CO[C@](Cn4ccnc4)(c4ccc(Cl)cc4Cl)O3)cc2)CC1
outcome [4]: inactive

CC(C)(c1cc(Br)c(O)c(Br)c1)c1cc(Br)c(O)c(Br)c1
AC50 [7]: 44.4 µM (active)
outcome [3]: inactive

NC(=O)c1nc(-c2cccc(-c3cc(F)ccc3OCC(F)(F)C(F)(F)F)c2)n[nH]1
outcome [5]: inactive
AC50 [6]: 5.7 µM (active)

CCCCCCCCCCCC[N+](C)(C)C
AC50 [8]: 10.2 µM (active)
AC50 [9]: 12.2 µM (active)
AC50 [2]: 19.6 µM (active)

CC(C)(C)c1cc(/C=C2\SC(N)=NC2=O)cc(C(C)(C)C)c1O
outcome [3]: inactive

CCCCCCCCN(C)CCCCCCCC
outcome [8]: inactive
outcome [11]: inactive
outcome [9]: inactive
AC50 [2]: 14.5 µM (active)
outcome [3]: inactive
